The campaign covered roughly 68,000 compounds. About 2,700 (4%) showed an effect of 50% or more. Shown is part of a subset that was picked to be rich in strong results.

This test relates to Plasmodium berghei. Kind of test: Screen against P. berghei liver stage (PbLuc), transformed with Luciferase, at 2uM. The test is classed as functional, HepG2. As to conditions: tested at 2 uM.
On to `CN(C)C(C(=O)N1CCN(CCn2cccc2)CC1)c1cccc(F)c1` (centres undefined), for which the INHIBITION amounted to 69.67%.

For `CCc1nc(CNc2nc3c(s2)c(C)nn3C)cs1`, the INHIBITION is given as 51.4%.

Take `Cc1noc(C(C)N2CCN(c3ncnc4sccc34)CC2)n1` (centres undefined): the INHIBITION stood at 52.89%.

With `CCc1noc(C(C)N(C)CC(=O)Nc2c(C)cccc2C)n1` (centres undefined), the INHIBITION worked out at 32.81%.

For the molecule `Cc1nc(C2CCCN2C(=O)Cc2ccc(F)cc2)nc(O)c1C` (centres undefined), the INHIBITION worked out at 46.57%.

Regarding `COc1c(CNC2CCC(O)CC2)c(C(C)C)nn1C` (centres undefined), the INHIBITION is recorded as 11.2%.

`CN1CCc2nc(C3CCCN(S(=O)(=O)c4ccccc4)C3)ncc2C1` (centres undefined): the INHIBITION is 64.55%.

In the case of `CC(C)OCCNC1(c2ccc(Cl)cc2)CCOCC1`, the INHIBITION is -17.01%.

As to `CCN(CC)C(=O)c1ccc(CNc2ncc(C#N)cc2Cl)cc1`, the INHIBITION came out at 27.52%.

With `CC(NC(=O)CCn1cccn1)c1cccs1` (centres undefined), the INHIBITION was -38.35%.

For the molecule `Cc1cc(C2CCC2)nc(N2CCC3(CCCNC3=O)C2)n1` (centres undefined), the INHIBITION was 4.74%.

With `CCn1cc(NC(=O)NCc2ccc(CN3CCOCC3)cc2)cn1`, the INHIBITION was 17.39%.

Take `O=C(Nc1cccc(CNCc2ccsc2)c1)C1CC1`: the INHIBITION was found to be 30.92%.

Turning to `Cc1cnc2c(c1NCc1cccnc1)c(=O)n(C)c(=O)n2C`, the INHIBITION is 63.23%.

For the molecule `CN1[C@@H](CCC(=O)NCc2ccc(F)cc2)CNC(=O)[C@H]2NCC[C@H]21`, the INHIBITION stood at 4%.

In the case of `CCCNC(=O)N1CCN(Cc2cc(C)no2)CC1`, the INHIBITION is listed as 26.4%.

As for `Cc1ccc(S(=O)(=O)NC(=O)CCC(F)(F)F)cc1N(C)C`, the INHIBITION is 3.39%.

Regarding `Cc1nnc([C@H]2C[C@H]3OCC[C@H]3N(S(=O)(=O)N(C)C)C2)o1`, the INHIBITION was 11.18%.

Take `CNC(=O)CCN(C)CC1(c2ccc(Br)cc2)CC1`: the INHIBITION is given as -43.52%.

As to `c1cnc(N2CCC(c3csc(Nc4cnccn4)n3)CC2)nc1`, the INHIBITION is -41.06%.

As to `COc1ccnc(N2CCN(Cc3ncc(-c4ccccc4)o3)CC2)n1`, the INHIBITION is reported as -41.69%.

Turning to `COc1ccc(S(=O)(=O)NCCn2cnc(C)cc2=O)cc1C`, the INHIBITION is reported as 11.94%.

Consider `O=C(CN1CCc2cncnc2C1)NCCOc1cccc(Cl)c1`, for which the INHIBITION is 29.54%.

In the case of `CN1CCCCC1c1ncc2c(n1)CCN(Cc1ccc(F)cc1)C2` (centres undefined), the INHIBITION is given as 19.06%.

For the molecule `CC(C)C(NC(=O)NCc1cccnc1N(C)C)c1cccs1` (centres undefined), the INHIBITION is -16.65%.

As for `CCn1ccc2cc(NC(=O)CC3CCCO3)ccc21` (centres undefined), the INHIBITION amounted to -73.93%.

Consider `CCN1C(=O)CCCC12CCCN(C(=O)c1ccoc1C)C2` (centres undefined), for which the INHIBITION was determined as 50.17%.

As to `Cc1cc(N2Cc3cnn(CCO)c3C2)nc(-c2ccccc2O)n1`, the INHIBITION stood at 53.55%.

For the molecule `O=C(Nc1cccnc1)[C@H]1C[C@H]2OCC[C@H]2N(Cc2ccc(F)cc2)C1`, the INHIBITION was 26.62%.

`CCn1ncc2[nH]c(-c3cc(OC)c(OC)cc3OC)nc21`: the INHIBITION came out at 13.04%.

Consider `Cc1cc(CNCC2Cn3nnc(C)c3CO2)oc1C` (centres undefined), for which the INHIBITION is given as 26.42%.

Regarding `CN(Cc1cccc(F)c1)S(=O)(=O)N1CCOCC1`, the INHIBITION is recorded as 46.57%.

`COCCN1CC[C@]2(CN(Cc3cccnc3)C[C@H]2C)C1=O`: the INHIBITION is recorded as 49.07%.

For the molecule `c1cc(CNCc2ccnc(N3CCOCC3)c2)c2c(c1)OCCO2`, the INHIBITION was found to be 1.22%.

For the molecule `c1cncc(N2CCO[C@H]3CN(CC4CCOC4)C[C@H]32)c1` (some centres undefined), the INHIBITION is on record as 19.51%.

For the molecule `COc1ccc2c(=O)ccn(CC(=O)O)c2c1`, the INHIBITION was found to be 16.54%.

On to `CCC(=O)N1CCC2(CC1)CC(N1CCOCC1)c1cc(C)ccc12` (centres undefined), for which the INHIBITION amounted to 48.17%.

Consider `O=C(N1CCCC1)N1CCC[C@]2(C[C@@H](OCc3ccncc3)CO2)C1`, for which the INHIBITION is -12.23%.

Take `CN(C)C[C@@H]1CCC[C@@H]2CN(c3nccc(C(F)(F)F)n3)C[C@@H]21`: the INHIBITION is reported as 16.87%.

As for `Cc1ccc2nc(CN3CCN(C4CCCCC4)C(=O)C3)cc(O)c2c1`, the INHIBITION is listed as -17.17%.

For `CN(C)c1nc2c(c(N(C)C)n1)CCN(C(=O)CN1C[C@H]3CC[C@@H]1C3)C2`, the INHIBITION amounted to -34.98%.

For `Cc1cc(C)n(CC2CCCN2C(=O)c2c(C)noc2C)n1` (centres undefined), the INHIBITION is -27.28%.

Turning to `COc1cc(C(=O)N2CCCS2(=O)=O)ccc1OC(C)C`, the INHIBITION is 21.12%.

In the case of `Cc1cc(C)n(CC2CCN(CC(O)COc3ccccc3)CC2)n1` (centres undefined), the INHIBITION amounted to -1.96%.

Regarding `CN(C(=O)Cc1ccc(NC(=O)NC2CCC2)cc1)c1ccccc1`, the INHIBITION is given as 43.21%.

For `CCN(CC)S(=O)(=O)N1C[C@@H](c2ccccc2)[C@H]2[C@H]1CCCCCN2C`, the INHIBITION is on record as 20.71%.

Turning to `c1c[nH]c(-c2cn(CCSc3cnn[nH]3)nn2)n1`, the INHIBITION was found to be 11.19%.

For the molecule `CC(CC(=O)Nc1ncn(CC(=O)NCc2ccccc2)n1)C1CC1` (centres undefined), the INHIBITION stood at -1.21%.

Take `CC(C)NC(=O)CNC(C)c1c(F)cccc1Cl` (centres undefined): the INHIBITION was 5.34%.

On to `O=C(Cc1ccccn1)N1CCCC(c2nccn2CC2CCC2)C1` (centres undefined), for which the INHIBITION was found to be 54.47%.

On to `Cc1ccc(CN(Cc2cc(C)no2)C2CC2)cc1`, for which the INHIBITION stood at 2.01%.

For `Cc1noc(C)c1CN1CCc2ncnc(-c3ccoc3)c2CC1`, the INHIBITION worked out at -15.88%.

In the case of `CN(C)C(=O)COC[C@H]1CC[C@@H]2[C@@H](CCN2Cc2ccccn2)O1`, the INHIBITION stood at 53.98%.

For the molecule `O=C1CC(NS(=O)(=O)N2CCOCC2)CN1Cc1ccc(F)cc1` (centres undefined), the INHIBITION is 57.75%.

For the molecule `CC(=O)N1CCC2(CC1)CN(CC(C)C)CC21CCNC1=O` (centres undefined), the INHIBITION worked out at 63.35%.

For `Cc1n[nH]c(C)c1NC(=O)CN1CCOC(Cn2cccn2)C1` (centres undefined), the INHIBITION is 37.52%.

As for `Cc1cc(N(C)C)nc(NC2CCc3nc(C)nn3C2)n1` (centres undefined), the INHIBITION amounted to 13.28%.

Regarding `CCn1nc(C)cc1C(=O)N1C[C@@H](CN(C)C)[C@@H](CO)C1`, the INHIBITION was 31.31%.

Turning to `Cc1ccc(C)c(CC(=O)NC2CCCS(=O)(=O)C2)c1` (centres undefined), the INHIBITION is recorded as 57.75%.

Turning to `Cc1nc(CN2CCC3(C2)CN(C(=O)c2conc2C)C3)cs1`, the INHIBITION is given as 3.95%.

Regarding `O=c1c(Cc2ccccc2)c(O)ccn1CCc1ccccc1`, the INHIBITION is reported as 44.59%.

Regarding `Cc1nn2cc(CCNC(=O)c3cc(C(C)C)nn3C)nc2s1`, the INHIBITION is -8.8%.

Take `CNC(=O)[C@H]1C[C@@H]2CCN(CCc3ccccc3)C[C@@H]2O1`: the INHIBITION is reported as 21.77%.

With `COc1ccc(CCN2CCOC(Cn3nc(C)nc3C)C2)cc1` (centres undefined), the INHIBITION is 34.97%.

As to `CCCn1nccc1C(=O)N1CCN(C2CCc3ccccc3C2)CC1` (centres undefined), the INHIBITION was determined as 57.85%.

As for `CCOCC1CN(C(=O)c2ccco2)Cc2cnn(CC)c21` (centres undefined), the INHIBITION was 16.87%.

Consider `Cn1ccnc1CN(CCO)C(=O)c1cnc2ccccc2c1`, for which the INHIBITION came to 29.71%.

Turning to `CCN1CCN(C2CCN(Cc3noc(C)n3)CC2)C1=O`, the INHIBITION is on record as 62.13%.

As for `CC(C)n1nc(Cn2cccn2)c2c1CN(CC1CCOC1)C2` (centres undefined), the INHIBITION turned out to be 20.2%.

`Cc1cc(C)c(CNC(=O)NCC2Cc3ccccc32)c(=O)[nH]1` (centres undefined): the INHIBITION is listed as 45.16%.

Turning to `Cc1nc2c(c(NC3CC3)n1)CCN(C(=O)CCO)CC2`, the INHIBITION is listed as -10.44%.

With `CCc1cnc(CNC(=O)NCCCO)s1`, the INHIBITION is listed as 52.85%.

For `CCc1nnc(NC(=O)NCCN(C)C(=O)OC(C)(C)C)s1`, the INHIBITION is reported as -23.06%.

In the case of `CCOC1CCC2(CCN(C(=O)c3csnn3)CC2)c2ccccc21` (centres undefined), the INHIBITION amounted to 30.15%.
